Bioassay records as filed in PubChem BioAssay.
3CLpro inhibitor – SARS-CoV 3CLpro protease inhibitors, primary screen, biochemical, quenched FRET. Replicase polyprotein 1ab (Severe acute respiratory syndrome coronavirus), P0C6X7. recombinant SARS-CoV 3CLpro, quenched FRET peptide cleavage. inhibition, % at 6 µM. actives 0.14% (n = 290,000). AID 1706, 2009; in the data active = inhibition above about 12%
BoNT-A LC inh2 – BoNT/A light chain protease inhibitors, primary screen, biochemical, flow cytometry, MLPCN library. inhibition, % at 10 µM. multiplex microsphere protease substrate cleavage. actives 0.17% (n = 360,000); also: plate controls were buffer without enzyme for full effect and enzyme alone for no effect
BoNT F protease – BoNT/F light chain protease inhibitors, primary screen, biochemical, flow cytometry, MLPCN library. Botulinum neurotoxin type F light chain protease (Clostridium botulinum). Multiplex microsphere protease cleavage assay. inhibition, % at 10 µM. actives 0.22% (n = 360,000); in the data active = inhibition above about 35%, passing the limit was not always enough; inconclusive = no clear call, values can overlap the other calls; also: plate controls were buffer without enzyme for full effect and enzyme alone for no effect
Autofluor counter – compound fluorescence in toxin protease inhibitor counterscreen; compound autofluorescence counterscreen, microsphere flow cytometry; active compounds read high; fluorescence intensity (test concentration not listed); actives 3.1% (n = 360,000); in the data active = fluorescence intensity above about 16000; inconclusive = no clear call, values can overlap the other calls
Anthrax LF prot – Bacillus anthracis LF protease inhibitors, primary screen, biochemical, multiplex microsphere, MLPCN library; multiplex microsphere protease cleavage assay; inhibition, % at 10 µM; actives 0.12% (n = 360,000); Lethal factor (Bacillus anthracis), P15917; also: plate controls were buffer without enzyme for full effect and enzyme alone for no effect
CCHF vOTU inh – CCHFV vOTU protease inhibitors, primary screen, biochemical, Pep-AMC substrate, fluorescence. inhibition, % at 11.5 µM. actives 0.55% (n = 370,000); in the data active = inhibition above about 30%; also: 0% = vehicle wells with enzyme and 100% = no enzyme wells
Active calls of the source: *; u = inconclusive; x = not tested or not shown. Sampled rows, rich in hits. Any-hit rate of the full collection: about 3.9%. Rule as the data show it, unless noted: active = inhibition above about 30%; inconclusive = no clear call, values can overlap the other calls; inactive = below that.

SMILES	3CLpro inhibitor	BoNT-A LC inh2	BoNT F protease	Autofluor counter	Anthrax LF prot	CCHF vOTU inh
COc1ccc(S(=O)(=O)Nc2ccc3c(c2)OCO3)cc1OC	2	u	-2	18331*	0	1
Cc1cc(/C=C(\C#N)C(=O)O)c(C)n1CC(C)C	4	0	2	2853	-2	3
CC(C)C(=O)Nc1ccc(C(=O)c2ccccc2)cc1	7	-1	0	19934*	0	5
Cc1ccc(O)c(C(=O)c2cnc3c(c2)CN(CCC(C)C)C(=O)N3)c1	3	-1	6	8641	5	-9
O=C(/C=C/c1c(Cl)cccc1Cl)NCCc1ccccc1	3	1	2	20277*	-1	6
O=C(Nc1nc2ccccc2s1)c1ccccc1	5	-1	0	4130	-4	1
CCOC(=O)Cc1cc(=O)c2c(=O)n(-c3ccccc3)[nH]c2[nH]1	-4	2	2	22135*	-2	6
NC(=O)Cn1cc(/C=N\NS(=O)(=O)c2ccc(Cl)cc2)c2ccccc21	-2	-1	-9	4503	-1	7
Cc1ccc(C(C(=O)NC2CCCC2)N(C(=O)c2csnn2)C2CCCC2)o1 (stereo unspecified)	6	u	4	21439*	2	-7
CC(C)CCNC(=S)NC1CCCC1	5	4	5	20284*	-3	-9
COC(=O)C1CN(CCO)CCS(=O)(=O)N1Cc1cn(Cc2cccc(Cl)c2)nn1 (stereo unspecified)	x	x	x	x	x	-7
Cc1cc(C)nc(NC(=O)CSc2nc3ccccc3s2)n1	-4	u	5	15488	1	-7
COc1ccc(C2(CNC(=O)/C=C/c3ccco3)CCCC2)cc1OC	1	5	3	19955*	2	-6
CCCCOCCCNC(=O)C[C@H]1C[C@@]2(C(=O)OC)C(=C[C@H](C(C)(C)C)O[C@@H]2C)N(Cc2ccco2)C1=O	x	x	x	x	x	11
C[C@H]1/C=C/CC(=O)N[C@@H](c2ccc3ccccc3c2)[C@@H](C)/C=C/CC(=O)N[C@H]1c1ccc2ccccc2c1	x	x	x	x	x	-2
COc1ccc(OCCC(=O)OCc2c(C)noc2C)cc1	-1	0	-8	3556	-1	4
Cc1ccc(S(=O)(=O)Cc2ccc(C(=O)NCc3ccc4c(c3)OCO4)o2)cc1	-5	u	2	22168*	-2	-3
COc1ccc(C2=NO[C@@H]3C(=O)N(c4c(C)cccc4C)C(=O)[C@H]23)cc1OC	7	u	0	22305*	-2	16
Cc1cccc(Nc2nc(N3CCCC3)nc(N3CCCC3)n2)c1	1	1	0	22488*	-2	-2
Cc1cc(C(C)(C)C)nc2[nH]n(-c3ccccc3)c(=O)c12	-4	-4	-7	20895*	1	1
Nc1cc(N2CCCCC2)c(Cl)cc1[N+](=O)[O-]	1	u	6	21335*	-12	4
C=CCN(Cc1ccccc1)C(C#CC(=C)C)Cc1ccccc1 (stereo unspecified)	x	x	x	x	x	0
CC1CCN(CC(=O)Nc2ccc(S(=O)(=O)N3CCCC(C)C3)cc2)CC1 (stereo unspecified)	0	0	-15	3576	-9	-7
O=C(c1ccc(F)cc1F)N1CCC(Oc2cccnc2)CC1	x	x	x	x	x	10
COc1ccc(S(=O)(=O)N(C(C)=O)c2ccc3oc(=O)sc3c2)cc1	9	-1	1	20711*	1	1
SMILES	3CLpro inhibitor	BoNT-A LC inh2	BoNT F protease	Autofluor counter	Anthrax LF prot	CCHF vOTU inh
CCCCOCCCNC(=O)C[C@H]1C[C@@]2(C(=O)OC)C(=C[C@H](C3CCCC3)O[C@@H]2C)N(Cc2ccccc2)C1=O	x	x	x	x	x	20
Cc1ccc2cc(-c3noc(C4CCCCC4)n3)c(=O)[nH]c2c1	-2	1	4	5297	-6	-7
CCOC(=O)C1CCCN(CCC(=O)Nc2ccccc2)C1 (stereo unspecified)	-2	-1	-5	u	-1	-2
Cn1c(CNC(=O)c2ccco2)nnc1SCC(=O)Nc1ccc(Br)cc1F	1	-1	-16	2580	0	-17
Cn1c(SCc2c(Cl)cccc2Cl)nnc1-c1cccs1	-2	u	5	18672*	-2	11
COC(=O)c1cccc(OCC(C)CN2CCC(C(O)(c3ccccc3)c3ccccc3)CC2)c1 (stereo unspecified)	x	x	x	x	x	-1
CCn1ncc2c(=O)c(C(=O)c3ccccc3)c[nH]c21	x	x	x	x	x	9
